Laboratory results published in PubChem BioAssay (NCATS).
Results filed as inconclusive are left out. Unless noted, the call rests on the fitted dose curve; in most records, active means well fitted curve in either direction with a large enough effect (not every such curve was filed as active); inconclusive means small, poorly fitted or top-dose-only effect, or another doubt; inactive means flat fitted curve, though single readings scatter.

Key:
[1] = AP1 Signaling Pathway (AID 357); conditions: ME-180 AP-1-bla reporter, EGF-induced, beta-lactamase ratio, 5 h; at 17.2 µM (top of the series) unless noted;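 further: ME-180 reporter cells stimulated with EGF at its EC50 level; on the % scale 0 is the no-effect control and ±100 the full control effect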
Outline: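 Beta-lactamase reporter under AP-1 response element, ME-180 background. Stimulus: EC50 EGF. Compound exposure 5 h, 37 °C. Detection: CCF4, 2.5 h RT, 460/530 nm. Values: AC50 from titration.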

[2] = NFAT Signaling Pathway (AID 444); conditions: Jurkat NFAT-bla M1, carbachol, beta-lactamase ratio, 5 h; at 17.2 µM (top of the series) unless noted;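 further: carbachol stimulus at about its EC50 of 1 µM final; on the % scale 0 is the no-effect control and ±100 the full control effect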
Outline: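 Jurkat cells with NFAT-driven β-lactamase reporter and co-expressed M1 receptor, stimulated with carbachol (final 1 uM, ~EC50), compound titration, 5 h at 37 °C. CCF4 loaded 1 h at RT; 460/530 nm ratio gave %activity and AC50.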

[3] = Stat Signaling Pathway (AID 446); conditions: ME-180 (cervical carcinoma) SIE beta-lactamase reporter, IL-6 stimulated, 5 h; at 17.2 µM (top of the series) unless noted;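 further: ME-180 cervical cancer cells given 40 pM IL-6 alongside compound; SIE-controlled beta-lactamase reporter measured as 460/530 nm FRET emission ratio; on the % scale 0 is the no-effect control and ±100 the full control effect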
Outline: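 Emission at 460 and 530 nm (excitation 405 nm) reports SIE-controlled beta-lactamase in ME-180 cells. Cells received compound with 40 pM IL-6 for 5 hrs at 37 C; data scaled between 300 pM IL-6 and 125 nM JAK-inhibitor controls.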

[4] = target: Glucocorticoid receptor (Homo sapiens) (UniProt P04150); assay: GR-GFP Redistribution (AID 450;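 active means compounds whose dose series gives a full or clear partial fitted curve of increased nuclear translocation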; further: potency means the concentration at half of the fitted maximal effect)
Sequence of Glucocorticoid receptor (Homo sapiens) (P04150 whole entry, looked up): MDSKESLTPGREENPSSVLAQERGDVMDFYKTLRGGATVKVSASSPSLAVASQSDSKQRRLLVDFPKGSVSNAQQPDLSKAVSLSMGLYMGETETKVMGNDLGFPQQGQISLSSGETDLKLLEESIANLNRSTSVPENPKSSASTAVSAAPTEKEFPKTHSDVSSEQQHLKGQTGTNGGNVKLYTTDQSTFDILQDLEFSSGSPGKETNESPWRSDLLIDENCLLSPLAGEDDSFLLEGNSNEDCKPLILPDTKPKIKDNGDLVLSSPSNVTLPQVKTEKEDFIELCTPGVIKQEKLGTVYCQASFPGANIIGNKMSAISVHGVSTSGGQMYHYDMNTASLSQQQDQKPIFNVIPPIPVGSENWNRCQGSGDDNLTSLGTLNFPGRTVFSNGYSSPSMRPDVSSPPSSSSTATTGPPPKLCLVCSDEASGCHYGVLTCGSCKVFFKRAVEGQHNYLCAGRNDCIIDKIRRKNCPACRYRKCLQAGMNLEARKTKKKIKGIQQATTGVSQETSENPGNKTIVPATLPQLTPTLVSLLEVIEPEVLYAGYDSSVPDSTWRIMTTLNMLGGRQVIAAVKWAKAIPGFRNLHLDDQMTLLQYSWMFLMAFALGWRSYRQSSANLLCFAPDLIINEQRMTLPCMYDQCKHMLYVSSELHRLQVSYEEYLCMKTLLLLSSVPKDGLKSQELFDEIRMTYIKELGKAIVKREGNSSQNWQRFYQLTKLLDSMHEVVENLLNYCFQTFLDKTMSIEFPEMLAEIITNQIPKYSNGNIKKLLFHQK

Cc1ccc(-n2c(N)c(C(N)=O)sc2=S)cc1
inactive: activity change, negative = inhibition [1] 6.9% | activity change, negative = inhibition [2] 9.14% | activity, negative = inhibition [3] -24.5% | Potency [4] > 20.6 µM

Cc1cc(=O)oc2c(CN3CCN(C)CC3)c(O)c(Cl)cc12
inactive: activity change, negative = inhibition [1] 16.9% | activity change, negative = inhibition [2] 25% | activity, negative = inhibition [3] 9.62% | Potency [4] > 20.6 µM

CC(=O)c1c(OCC(=O)O)ccc2c(C)cc(=O)oc12
inactive: activity change, negative = inhibition [1] 15% | activity change, negative = inhibition [2] -8.66% | activity, negative = inhibition [3] 13.1% | Potency [4] > 20.6 µM

Cc1c2c([n+]3n1CCC3)CC(C)(C)CC2=O
inactive: activity change, negative = inhibition [1] 8.99% | activity change, negative = inhibition [2] -9.27% | activity, negative = inhibition [3] 11.2% | Potency [4] > 20.6 µM

CCOC(=O)c1c(-c2cccs2)csc1NC(=O)CCCC(=O)O
inactive: activity change, negative = inhibition [1] -7.6% | activity change, negative = inhibition [2] -2.47% | activity, negative = inhibition [3] -0.962% | Potency [4] > 20.6 µM

c1cc(-c2nnc3sc(C4CCCCC4)nn23)ccn1
inactive: activity change, negative = inhibition [1] -28.7% | activity change, negative = inhibition [2] -22.5% | activity, negative = inhibition [3] -15.8% | Potency [4] > 20.6 µM

COc1cccc(NC(=O)CC2SC(=Nc3ccccc3)NC2=O)c1 (centres undefined)
inactive: activity change, negative = inhibition [1] -10.5% | activity change, negative = inhibition [2] 2.42% | activity, negative = inhibition [3] -17.8% | Potency [4] > 20.6 µM

CS(=O)(=O)c1ccc2nc(NC(NC(=O)c3ccco3)(C(F)(F)F)C(F)(F)F)sc2c1
inactive: activity change, negative = inhibition [1] -11.7% | activity change, negative = inhibition [2] 21.2% | activity, negative = inhibition [3] -18.9% | Potency [4] > 20.6 µM

CCOC(=O)c1cc(C)n(-c2ccc(OC)c(OC)c2)c1C
inactive: activity change, negative = inhibition [1] -17.8% | activity change, negative = inhibition [2] -1.46% | activity, negative = inhibition [3] -14.1% | Potency [4] > 20.6 µM

COCCCN1C(=O)C(O)=C(C(=O)c2ccco2)C1c1ccc(Br)cc1 (centres undefined)
inactive: activity change, negative = inhibition [1] -15.5% | activity change, negative = inhibition [2] 11.4% | activity, negative = inhibition [3] -8.56% | Potency [4] > 20.6 µM

Cc1c(Cl)cccc1N1C(=O)C2ON(c3ccccc3)C(c3cccnc3)C2C1=O (centres undefined)
inactive: activity change, negative = inhibition [1] 4.21% | activity change, negative = inhibition [2] 0.827% | activity, negative = inhibition [3] 0.542% | Potency [4] > 20.6 µM

COc1ccc(/C(O)=C2/C(=O)C(=O)N(c3nc(C)c(C)s3)C2c2ccco2)cc1 (centres undefined)
inactive: activity change, negative = inhibition [1] -13.8% | activity change, negative = inhibition [2] 21.3% | activity, negative = inhibition [3] -14.6% | Potency [4] > 20.6 µM

O=C(CN1C(=O)c2ccccc2S1(=O)=O)NCCSCc1ccco1
inactive: activity change, negative = inhibition [1] -8.94% | activity change, negative = inhibition [2] 8.79% | activity, negative = inhibition [3] -4.36% | Potency [4] > 20.6 µM

CCOc1cccc(-c2nn3c(-c4ccccn4)nnc3s2)c1
inactive: activity change, negative = inhibition [1] -15% | activity change, negative = inhibition [2] -14.4% | activity, negative = inhibition [3] -1.87% | Potency [4] > 20.6 µM

CC1(C)CC(=O)C2=C(C1)N(CC1CCCO1)C(=O)C2(O)C(F)(F)F (centres undefined)
inactive: activity change, negative = inhibition [1] 4.53% | activity change, negative = inhibition [2] 0.206% | activity, negative = inhibition [3] 5.45% | Potency [4] > 20.6 µM

C=CCn1cnc2c(c1=O)c1nc3ccccc3nc1n2-c1ccc(C)cc1
inactive: activity change, negative = inhibition [1] -1.69% | activity change, negative = inhibition [2] -10.5% | activity, negative = inhibition [3] -8.6% | Potency [4] > 20.6 µM

O=C1CCC(=O)N1c1nc2nc(-c3ccccc3)cc(-c3ccccc3)n2n1
inactive: activity change, negative = inhibition [1] -12.9% | activity change, negative = inhibition [2] 6.64% | activity, negative = inhibition [3] -1.33% | Potency [4] > 20.6 µM

CCc1[nH]c(=O)c(C#N)c2c1CCCC2
inactive: activity change, negative = inhibition [1] 3.3% | activity change, negative = inhibition [2] -7.46% | activity, negative = inhibition [3] 4.68% | Potency [4] > 20.6 µM

COc1cccc(C2/C(=C(/O)c3ccc(C)cc3)C(=O)C(=O)N2Cc2ccco2)c1 (centres undefined)
inactive: activity change, negative = inhibition [1] 2.99% | activity change, negative = inhibition [2] -8.9% | activity, negative = inhibition [3] -9.32% | Potency [4] > 20.6 µM

Cc1noc(COc2ccccc2OCC(O)CNC(C)(C)C)n1 (centres undefined)
inactive: activity change, negative = inhibition [1] 4.01% | activity change, negative = inhibition [2] -1.96% | activity, negative = inhibition [3] 1.99% | Potency [4] > 20.6 µM

C#CC1CN(Cc2ccccc2)CC(C#C)N1C (centres undefined)
inactive: activity change, negative = inhibition [1] 9.35% | activity change, negative = inhibition [2] -2.08% | activity, negative = inhibition [3] 9.92% | Potency [4] > 20.6 µM

CCCCn1c2nc3ccccc3nc2c2c(=O)n(CC(C)C)cnc21
inactive: activity change, negative = inhibition [1] -1.88% | activity change, negative = inhibition [2] -20.4% | activity, negative = inhibition [3] -6.11% | Potency [4] > 20.6 µM

Cn1ncc2c(Nc3ccccc3Br)ncnc21
inactive: activity change, negative = inhibition [1] 5.55% | activity change, negative = inhibition [2] 17% | activity, negative = inhibition [3] -3.41% | Potency [4] > 20.6 µM

CCOc1cccc(-c2nnc3sc(-c4ccc(C)cc4)nn23)c1
inactive: activity change, negative = inhibition [1] 18.5% | activity change, negative = inhibition [2] -19.6% | activity, negative = inhibition [3] 24.1% | Potency [4] > 20.6 µM

CCOC(=O)CC1=NC(=O)CS1
inactive: activity change, negative = inhibition [1] 2.69% | activity change, negative = inhibition [2] 0.359% | activity, negative = inhibition [3] 4.4% | Potency [4] > 20.6 µM

CCOC(=O)CSC1=C(C#N)C(c2ccc(OC)cc2)C2=C(CC(C)(C)CC2=O)N1 (centres undefined)
inactive: activity change, negative = inhibition [1] -15.4% | activity change, negative = inhibition [2] 7.5% | activity, negative = inhibition [3] -4.41% | Potency [4] > 20.6 µM
